Test results reported in PubChem BioAssay AID463193 (University of Pittsburgh Molecular Library Screening Center, 2010).
Screen size: about 190,000 compounds; about 1,900 (1%) were called active.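 Rule for the calls: active = percentage of spot-positive cells more than 3 SD above its plate mean, without a fluorescence outlier flag or 80% toxicity; inconclusive = no clear call, values can overlap the other calls; inactive = the rest.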 The sample as a whole holds a higher share of actives than the screen did.

Test: autophagy modulators in MEF cells, primary screen, imaging, high-content, MEF GFP-LC3 (AID 463193);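 for % cells with GFP-LC3 spots: spot-positive cell cutoff set from DMSO-treated cells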;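 for toxicity: cell loss after 18 h compound exposure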
Settings: MEF GFP-LC3 puncta imaging, at 10 µM; % cells with GFP-LC3 spots: stronger effect = higher value; toxicity: measured here: cell loss, nuclei count

**Q.** With `CCC(=O)c1ccc(OCC(O)CN2CCN(c3cccc(C(F)(F)F)c3)CC2)cc1` (stereo not drawn) as the compound, how does the % cells with GFP-LC3 spots read?
**A.** The % cells with GFP-LC3 spots was 13.1% (active).

**Q.** What about the toxicity of the same compound?
**A.** The toxicity was 8.02%.

**Q.** With `O=C(c1ccc2ccccc2n1)N1CCN(c2ccccc2Cl)CC1` as the compound, how does the % cells with GFP-LC3 spots read?
**A.** Its % cells with GFP-LC3 spots is 4.83% (inactive).

**Q.** What about the toxicity of the same compound?
**A.** The toxicity was -5.94%.

**Q.** With `Cc1ccc(Nc2nc(CSc3nnnn3-c3ccccc3)cc(=O)[nH]2)cc1` as the compound, how does the % cells with GFP-LC3 spots read?
**A.** Its % cells with GFP-LC3 spots is 3.58% (inactive).

**Q.** What about the toxicity of the same compound?
**A.** Its toxicity is 2.22%.

**Q.** What does the source list for `COC(=O)c1nc2n(n1)C(c1ccc([N+](=O)[O-])cc1)C(C(=O)Nc1ccc(Cl)cc1)=C(C)N2` (stereo not drawn)?
**A.** % cells with GFP-LC3 spots: 5.34% (inactive); toxicity: -5.39%

**Q.** For `CCCCS(=O)c1snnc1C` (stereo not drawn), which % cells with GFP-LC3 spots is on record?
**A.** Its % cells with GFP-LC3 spots is 3.68% (inactive).

**Q.** And the toxicity?
**A.** The toxicity was 1.95%.

**Q.** What does the source list for `O=C(/C=C/c1ccc(Cl)cc1)Nc1ccc(Br)cn1`?
**A.** % cells with GFP-LC3 spots: 20.4% (inactive); toxicity: 30.5%

**Q.** With `NC(=S)N/N=C/c1ccc([N+](=O)[O-])cc1` as the compound, how does the % cells with GFP-LC3 spots read?
**A.** Its % cells with GFP-LC3 spots is 8.24% (inactive).

**Q.** And the toxicity?
**A.** The toxicity was 23.5%.

**Q.** For `COc1ccc(/C=C/C(=O)NC(=S)NN2CCCCC2c2cccnc2)cc1` (stereo not drawn), which % cells with GFP-LC3 spots is on record?
**A.** The % cells with GFP-LC3 spots was 2.8% (inactive).

**Q.** And the toxicity?
**A.** Its toxicity is 2.51%.

**Q.** Which % cells with GFP-LC3 spots does the source give for `O=C(Nc1ccc(Br)cn1)c1ccc([N+](=O)[O-])cc1Cl` here?
**A.** Its % cells with GFP-LC3 spots is 25.9% (inactive).

**Q.** What about the toxicity of the same compound?
**A.** Its toxicity is 12.1%.

**Q.** With `CCCc1nc(NCc2ccc3c(c2)OCO3)c2nnn(Cc3ccccc3Cl)c2n1` as the compound, how does the % cells with GFP-LC3 spots read?
**A.** The % cells with GFP-LC3 spots was 15.7% (active).

**Q.** What about the toxicity of the same compound?
**A.** Its toxicity is 5%.

**Q.** For `COc1ccc(C(c2nnnn2Cc2cccs2)N2CCN(c3ccccc3)CC2)cc1OC` (stereo not drawn), which % cells with GFP-LC3 spots is on record?
**A.** The % cells with GFP-LC3 spots was 10.1% (active).

**Q.** What about the toxicity of the same compound?
**A.** The toxicity was 46.3%.

**Q.** What does the source list for `O=C(NCc1ccncc1)C(=O)NCc1ccco1`?
**A.** % cells with GFP-LC3 spots: 0.301% (inactive); toxicity: -9.14%

**Q.** Which % cells with GFP-LC3 spots does the source give for `O=c1c2ccccc2nnn1CSc1nnnn1-c1ccccc1` here?
**A.** The % cells with GFP-LC3 spots was 7.02% (inactive).

**Q.** And the toxicity?
**A.** Its toxicity is 5.05%.

**Q.** For `Cc1cc([N+](=O)[O-])nn1Cc1ccc(F)cc1`, which % cells with GFP-LC3 spots is on record?
**A.** The % cells with GFP-LC3 spots was 11.8% (inactive).

**Q.** What about the toxicity of the same compound?
**A.** Its toxicity is 3.65%.

**Q.** For `CC(C)[C@H](NC(=O)c1ccc(F)cc1)C(=O)OCC(=O)NC(=O)c1cccn1C`, which % cells with GFP-LC3 spots is on record?
**A.** The % cells with GFP-LC3 spots was 10.6% (inactive).

**Q.** And the toxicity?
**A.** The toxicity was -0.516%.

**Q.** With `Cc1nn(CC(=O)Nc2ccc(C#N)cc2)c(C)c1[N+](=O)[O-]` as the compound, how does the % cells with GFP-LC3 spots read?
**A.** Its % cells with GFP-LC3 spots is 2.1% (inactive).

**Q.** What about the toxicity of the same compound?
**A.** Its toxicity is 9.5%.

**Q.** Which % cells with GFP-LC3 spots does the source give for `CC(=O)c1sc(NC(=O)CCCOc2ccccc2C)nc1C` here?
**A.** Its % cells with GFP-LC3 spots is 7.71% (inactive).

**Q.** And the toxicity?
**A.** Its toxicity is 7.95%.

**Q.** With `COC(=O)c1ccc(NC(=O)c2cc(Cl)ccc2OC)cc1` as the compound, how does the % cells with GFP-LC3 spots read?
**A.** The % cells with GFP-LC3 spots was 0.193% (inactive).

**Q.** What about the toxicity of the same compound?
**A.** Its toxicity is -8.44%.

**Q.** For `CCn1nc(C)c(/C=N/NC(=O)Cc2ccc(Cl)cc2)c1C`, which % cells with GFP-LC3 spots is on record?
**A.** The % cells with GFP-LC3 spots was 4.23% (inactive).

**Q.** What about the toxicity of the same compound?
**A.** The toxicity was 8.44%.

**Q.** Which results are given for `CC1c2nc3ccccc3n2C(CC(=O)NCCCN2CCOCC2)C(=O)N1Cc1ccccc1` (stereo not drawn)?
**A.** % cells with GFP-LC3 spots: 6.3% (inactive); toxicity: -3.99%

**Q.** Which % cells with GFP-LC3 spots does the source give for `CCCOC(=O)c1[nH]c2c(c1C)C(=O)CC(c1cc(OC)c(OC)c(OC)c1)C2` (stereo not drawn) here?
**A.** Its % cells with GFP-LC3 spots is 12.1% (inactive).

**Q.** And the toxicity?
**A.** The toxicity was 15.9%.

**Q.** What does the source list for `CCNC(=O)COC(=O)/C=C/c1c(C)nn(Cc2cccc(OC)c2)c1Cl`?
**A.** % cells with GFP-LC3 spots: 10.7% (inactive); toxicity: 15.5%

**Q.** Which % cells with GFP-LC3 spots does the source give for `COc1ccc(Oc2coc3cc(OC(=O)c4cncc(Br)c4)ccc3c2=O)cc1` here?
**A.** The % cells with GFP-LC3 spots was 25.7% (active).

**Q.** And the toxicity?
**A.** Its toxicity is -11.8%.

**Q.** For `O=C(CS(=O)(=O)c1ccccc1)Nc1ccc(S(=O)(=O)Nc2ccccn2)cc1`, which % cells with GFP-LC3 spots is on record?
**A.** The % cells with GFP-LC3 spots was 0.85% (inactive).

**Q.** And the toxicity?
**A.** The toxicity was 0.1%.
